uPA surface inh – blocks generation of uPA at the cell surface; 0.31% of 330,000 active; Potency, µM (highest dose often 38.3 µM), hits mostly inhibitors; cell surface uPA generation assay, qHTS; active means well fitted inhibition curve with a large enough effect; inconclusive means small, poorly fitted or top-dose-only effect; inactive means no such curve, though single readings can be large or run the other way; tested in mouse RAW 264.7 cells; further: nearly all actives have a fitted effect of over 55% in size
IL1B secr inh – blocks inflammasome-driven IL-1 beta release. THP-1 LPS/ATP IL-1B secretion, AlphaLISA, 16 h; stronger effect = lower value. 4.7% of 360,000 active. AID 743279. activity change, % at 57.5 µM; in the data active means activity change below about -50%; inconclusive means mostly about -30% to -49%
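THP-1 cells pretreated 1 hr with compounds (up to 57.5 uM final), then stimulated with LPS (250 ng/mL final) plus ATP (1.25 mM final); secreted IL-1B measured by AlphaLISA after 16 hr, decreased signal indicating inhibition.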
DT40 TDP1 CPT – growth inhibition of DT40 Tdp1-/-;hTDP1 cells with camptothecin (screen for TDP1 inhibitors) | chicken DT40 Tdp1-/-;hTDP1 cells + 20 nM CPT, ATP luminescence, 48 h | 12% of 420,000 active | Potency, µM (series often up to 46.2 µM), usual class: inhibitors; further: nearly all actives have a fitted effect of over 55% in size
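Chicken DT40 Tdp1-/- cells complemented with human TDP1, 400 cells/well, exposed to compounds plus 20 nM camptothecin for at least 48 h at 37 C; viability read as ATP content by CellTiter-Glo luminescence.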
HT1080NT lethal – kills 2HG-producing HT-1080-NT fibrosarcoma cells. Potency, µM (top dose mostly 46.1 µM), actives largely listed as cytotoxic. HT-1080-NT fibrosarcoma viability, CellTiter-Glo ATP luminescence, 48 h. 1.6% of 360,000 active;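 further: NT is the 2HG producing partner of a matched IDH1 knockdown line; nearly all actives have a fitted effect of over 55% in size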
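Read-out is CellTiter-Glo luminescence after 10 minutes at room temperature, following 48 hours' compound treatment of HT-1080-NT cells (750 cells/well, RPMI, 5% FBS, 37 degrees C).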
HT1080 IDH1KD tx – toxicity to HT-1080 IDH1 knockdown cells (counter line). HT-1080 IDH1 knockdown viability, ATP luminescence, 48 h. Potency, µM (series often up to 46.1 µM), most hits filed as cytotoxic. 2% of 360,000 active. AID 686971
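Viability of IDH1-knockdown HT-1080 fibrosarcoma cells was assessed by CellTiter-Glo after 48 h at 37 °C with titrated compound; concentration-effect curves were classified by fit quality and response size.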
DT40 TDP1 no CPT – qHTS for Inhibitors of human tyrosyl-DNA phosphodiesterase 1 (TDP1): qHTS in cells in absence of CPT; DT40 Tdp1-/- hTDP1 cells, no CPT, ATP luminescence, 48 h; Potency, µM (series often up to 46.2 µM), hits mostly inhibitors; 15% of 420,000 active; AID 686978, 2013; further: nearly all actives have a fitted effect of over 55% in size
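Growth kinetics read by CellTiter-Glo luminescence after ≥48 hr at 37 °C. Cells: DT40 Tdp1-/- stably carrying human TDP1, 400 per well, compound exposure in the absence of CPT (DMSO vehicle).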
Large screens that a line does not name were inactive. The list is not random: actives were taken first. Their share in the collection is about 19%. Unless noted, the call rests on the fitted dose curve; in most records, active means well fitted curve in the direction sought with a large enough effect; inconclusive means small, poorly fitted or top-dose-only effect, or another doubt; inactive means no such curve, though single readings can be large; an effect the other way counts as inactive or inconclusive.

N#Cc1ccccc1S(=O)(=O)N1CCN(C(=O)CCNS(=O)(=O)c2ccc(Cl)cc2)CC1	none
COc1ccc(NC(=O)c2cccnc2Nc2ccc(OC)cc2)cc1	DT40 TDP1 CPT 16µM, DT40 TDP1 no CPT inconclusive
Cc1cc(CNC(=O)c2cc(-c3ccccc3)nc3ccccc23)nn1C	DT40 TDP1 CPT inconclusive, DT40 TDP1 no CPT 21µM
O=C(N/N=C\c1c(O)ccc2ccccc12)c1ccc(S(=O)(=O)N2CCCCC2)cc1	DT40 TDP1 CPT 3.26µM, HT1080NT lethal inconclusive, HT1080 IDH1KD tx inconclusive, DT40 TDP1 no CPT 3.66µM
COCC(=O)N1CCCC(C(=O)c2ccc(-c3ccccc3)c(F)c2)C1 (centres undefined)	DT40 TDP1 CPT 21µM, DT40 TDP1 no CPT 15µM
O=C(NC1CC1)C1=C[C@@H](c2c[nH]c3ccccc23)C[C@@H](OCc2ccc(CO)cc2)O1	DT40 TDP1 CPT inconclusive
Cc1ccc(N(Cc2ccccc2)C(=O)Cc2ccc(S(=O)(=O)N3CCOCC3)s2)cc1	DT40 TDP1 CPT inconclusive, DT40 TDP1 no CPT inconclusive
COc1cc(OC)c2c(-c3ccccc3)cc(=O)oc2c1C(CC(=O)N1CCCC1)c1ccc2c(c1)OCO2 (centres undefined)	IL1B secr inh inconclusive, DT40 TDP1 CPT inconclusive, DT40 TDP1 no CPT 21µM
Cc1ccc(S(=O)(=O)N2[C@H](CC(=O)Oc3ccccc3)OC[C@@H]2C(C)C)cc1	DT40 TDP1 CPT 13µM, DT40 TDP1 no CPT 13µM (no result: uPA surface inh)
CC(C)c1ccc(NC(=O)Nc2nc(C(C)N)cs2)cc1 (centres undefined)	IL1B secr inh inconclusive, DT40 TDP1 CPT 14.6µM, HT1080NT lethal inconclusive, HT1080 IDH1KD tx 20.6µM, DT40 TDP1 no CPT 14.6µM (no result: uPA surface inh)
CCOC(=O)c1c(NC(=O)CN2C(=O)NC3(CCCC3)C2=O)sc(C)c1CC	IL1B secr inh -57, DT40 TDP1 CPT inconclusive, DT40 TDP1 no CPT inconclusive
CCN(CC)CCC(c1cc(OC)c(OC)c(OC)c1)c1c(OC)cc(OC)c2c(C)cc(=O)oc12 (centres undefined)	DT40 TDP1 CPT 9.2µM, DT40 TDP1 no CPT 23µM
CN1CCN(c2ccccc2NC(=O)c2sc3ccccc3c2Cl)CC1	IL1B secr inh inconclusive, DT40 TDP1 CPT inconclusive, HT1080NT lethal inconclusive, HT1080 IDH1KD tx inconclusive, DT40 TDP1 no CPT 21µM
CCn1cc([N+](=O)[O-])c(C(=O)N2N=C(c3ccc4ccccc4c3)CC2c2cc(Br)ccc2O)n1 (centres undefined)	IL1B secr inh inconclusive, DT40 TDP1 CPT inconclusive, HT1080NT lethal 20.6µM, HT1080 IDH1KD tx inconclusive, DT40 TDP1 no CPT 6.51µM
CC(=O)NC(=Cc1ccccc1)C(=O)N1CCCC1C(=O)O (centres undefined)	none (no result: uPA surface inh)
Cc1csc2ncnc(NCCc3ccccn3)c12	uPA surface inh inconclusive, DT40 TDP1 CPT 6.5µM, DT40 TDP1 no CPT 3.7µM
CC(=O)Nc1ccc(Nc2ncnc3c2cnn3-c2ccc(C)cc2C)cc1	IL1B secr inh inconclusive, DT40 TDP1 CPT inconclusive
Cc1ccc(S(=O)(=O)N(C)c2c(C)ccc(S(=O)(=O)NC(C)(C)C)c2C)cc1	none
CC1(C(=O)Nc2ccc(Cl)c(C(F)(F)F)c2)Cc2c(-c3ccccc3)ccnc2O1 (centres undefined)	DT40 TDP1 CPT inconclusive, DT40 TDP1 no CPT inconclusive (no result: uPA surface inh)
COc1cccc(C2=NN(C(C)=O)C(c3cn(-c4ccccc4)nc3-c3cccs3)C2)c1 (centres undefined)	none (no result: uPA surface inh, IL1B secr inh, HT1080NT lethal, HT1080 IDH1KD tx)
COc1ccc(Nc2nnc(-c3ccc(C)c(S(N)(=O)=O)c3)c3ccccc23)cc1	DT40 TDP1 CPT 18µM, DT40 TDP1 no CPT 18µM (no result: uPA surface inh, IL1B secr inh, HT1080NT lethal, HT1080 IDH1KD tx)
O=C1Nc2ccc(F)cc2C12Nc1ccccc1-c1nnc(SCc3ccccc3F)nc1O2 (centres undefined)	DT40 TDP1 CPT inconclusive, DT40 TDP1 no CPT inconclusive
O=C(Nc1ccc(F)c(Cl)c1)N1CCC(CN2CCOCC2)CC1	none (no result: uPA surface inh, IL1B secr inh, HT1080NT lethal, HT1080 IDH1KD tx)
COc1cc(C2CC(=O)Oc3cc(C)c(Br)c(C)c32)cc(OC)c1OC (centres undefined)	DT40 TDP1 CPT 21µM, DT40 TDP1 no CPT inconclusive
CN1C(C(=O)c2ccccc2)=C(NC(=O)c2ccccc2Br)c2ccccc2S1(=O)=O	DT40 TDP1 CPT 11.6µM, DT40 TDP1 no CPT 6.51µM (no result: uPA surface inh, IL1B secr inh, HT1080NT lethal, HT1080 IDH1KD tx)
CC(C)C[C@H]1CN=C(N(C)C)N1CCCCc1ccccc1	uPA surface inh inconclusive, IL1B secr inh inconclusive, DT40 TDP1 CPT 5.2µM, DT40 TDP1 no CPT 2.6µM
CCn1nc([N+](=O)[O-])c(C(C#N)c2nc3ccccc3n2C)c(Cl)c1=O (centres undefined)	IL1B secr inh -94, DT40 TDP1 CPT inconclusive, HT1080NT lethal inconclusive, HT1080 IDH1KD tx inconclusive, DT40 TDP1 no CPT inconclusive
COc1cccc(NC(=O)COC(=O)C2CC3CCCC(C2)C3=O)c1 (centres undefined)	none
O=C(CCCn1nnnc1CN1CCOCC1)N1CCN(c2ccccc2F)CC1	none
COc1ccc(/C=C/C(=O)Nc2nc(-c3cccs3)ns2)cc1	DT40 TDP1 CPT inconclusive, DT40 TDP1 no CPT 18.4µM (no result: uPA surface inh, IL1B secr inh, HT1080NT lethal, HT1080 IDH1KD tx)
CCn1c(=O)cc(OCC(=O)N2CCN(c3cccc(Cl)c3)CC2)c2ccccc21	DT40 TDP1 CPT 23µM, DT40 TDP1 no CPT 15µM (no result: uPA surface inh, IL1B secr inh, HT1080NT lethal, HT1080 IDH1KD tx)
Cc1cc(C(=O)COC(=O)c2ccc(CO)cc2)c(C)n1CC1COc2ccccc2O1 (centres undefined)	DT40 TDP1 CPT 23µM, DT40 TDP1 no CPT inconclusive
CN(CC(=O)Nc1ccc(F)cc1)CC(=O)N1CCc2ccccc21	DT40 TDP1 no CPT inconclusive
O=C(COC(=O)C1CCCCC1)Nc1ccc(S(=O)(=O)N2CCOCC2)cc1	none
CC1(C)C2CC[C@]3(C)C(CC=C4[C@@H]5C[C@@](C)(CO)[C@@H](O)C[C@]56C[C@@H](OC6=O)[C@]43C)[C@@]2(C)CC[C@@H]1O (some centres undefined)	none
CC(=O)N1CCc2c(sc3c2c(=O)n(-c2ccccc2)c(=O)n3CC(=O)c2ccc(F)cc2)C1	DT40 TDP1 no CPT inconclusive (no result: uPA surface inh, IL1B secr inh, HT1080NT lethal, HT1080 IDH1KD tx)
O=C(CCCOc1ccccc1)Nc1cc(S(=O)(=O)N2CCOCC2)ccc1N1CCOCC1	uPA surface inh inconclusive, DT40 TDP1 CPT inconclusive, DT40 TDP1 no CPT inconclusive
COC(=O)c1cc(=O)n(Cc2ccc(OC)cc2)c(=NCc2ccc(OC)cc2)s1	none
O=C(Nc1ccc(F)cc1F)N1CCCN(c2ccc(C(F)(F)F)cn2)CC1	IL1B secr inh inconclusive, DT40 TDP1 CPT inconclusive, HT1080NT lethal inconclusive, HT1080 IDH1KD tx 13µM, DT40 TDP1 no CPT inconclusive
COC(=O)c1ccccc1NC(=O)CCC(=O)N1CCOc2ccccc21	none (no result: uPA surface inh, IL1B secr inh, HT1080NT lethal, HT1080 IDH1KD tx)
Cc1cc(O)cc(O)c1/C=N/NC(=O)c1ccc2c(c1)OCCO2	DT40 TDP1 CPT 5.8µM, HT1080NT lethal inconclusive, HT1080 IDH1KD tx 13µM, DT40 TDP1 no CPT 6.51µM (no result: uPA surface inh)
C#Cc1ccc([C@@H]2C=C(C(=O)N3CCN(Cc4ccccc4)CC3)O[C@H](OCC)[C@H]2CCCO)cc1	DT40 TDP1 CPT inconclusive, DT40 TDP1 no CPT 23.1µM
Cc1cc2nc(-c3ccco3)c(Cc3ccccc3C(F)(F)F)n2c(C)c1Br	DT40 TDP1 CPT inconclusive, DT40 TDP1 no CPT inconclusive (no result: uPA surface inh)
CCn1c(C(=O)Nc2ccccc2C(=O)OC)cc2sc(Cl)cc21	none (no result: uPA surface inh, IL1B secr inh, HT1080NT lethal, HT1080 IDH1KD tx)
CC1(C)CC(Cc2ccc(C(F)(F)F)cn2)N(C(=O)OC(C)(C)C)C1 (centres undefined)	none (no result: uPA surface inh)
Oc1cccc2ccc(/C=C/c3ccccc3Br)nc12	DT40 TDP1 CPT 6.5µM, HT1080NT lethal inconclusive, HT1080 IDH1KD tx inconclusive, DT40 TDP1 no CPT 5.8µM
Cc1cccc(C)c1NCc1n[nH]c(=S)n1-c1ccccc1	DT40 TDP1 no CPT inconclusive (no result: uPA surface inh)
